From the supplement of paper PMC8269313
Structures can show the parent of a compound that is named as a salt.

System: 4T1
Assay: % inhibition of 4T1 cell number vs DMSO control; higher = stronger growth inhibition
Conditions: 1 µM, 3 days
Procedure, shortened: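 4T1-H2B-GFP mouse breast cancer cells (3000 per well, 2% FBS medium) were seeded in 96-well imaging plates on plastic, denuded lung or mCAF1 fibroblast-derived matrix, Matrigel (15 μg/mL) or 0.2% gelatin; edge wells were left unused. After 16 h, kinase inhibitors were added at 1 μM final for 3 days. Plates were formalin-fixed, DAPI-stained and imaged on an INCell Analyzer 2200, and GFP-positive nuclei were counted. Percent inhibition of cell number was calculated relative to DMSO control.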

[1] = substrate: lung fibroblast-derived matrix
[2] = substrate: mCAF1 fibroblast-derived matrix

| SMILES | % inhibition of 4T1 cell number (substrate: Matrigel) | % inhibition of 4T1 cell number (substrate: gelatin) | % inhibition of 4T1 cell number [1] | % inhibition of 4T1 cell number [2] | % inhibition of 4T1 cell number (substrate: plastic) |
| --- | --- | --- | --- | --- | --- |
| Nc1ccc(-c2cccc3c(=O)cc(N4CCOCC4)oc23)cc1 | -40.7% | -16.5% | -12% | 28.6% | -60.7% |
| O=C1Cc2c([nH]c3ccc([N+](=O)[O-])cc23)-c2ccccc2N1 [Alsterpaullone] | 61.5% | 45.2% | -3.92% | -0.808% | 56.1% |
| CCN(CC)C(=O)c1ccc(Nc2nc(OCC3CCCCC3)c3[nH]cnc3n2)cc1 [Cdk2 Inhibitor IV, NU6140] | -9.76% | -12.1% | -6.34% | 80.5% | 44.3% |
| NC(=O)c1ccc2nc(-c3ccc(Oc4ccc(Cl)cc4)cc3)[nH]c2c1 [Chk2 Inhibitor II] | -26.7% | -10.9% | 22.1% | 21.5% | -72.4% |
| CC[C@@H](CO)Nc1nc(NCc2ccc(-c3ccccn3)cc2)c2ncn(C(C)C)c2n1 [CR8, (S)-Isomer] | 99.4% | 98.9% | 60.2% | 95.8% | 96.5% |
| NC(=O)Nc1cc(-c2ccccc2)sc1C(N)=O [IKK-2 Inhibitor XI] | 48% | 55% | 2.01% | 19.8% | 28.6% |
| N#CC(C#N)=C(N)/C(C#N)=C/c1ccc(O)cc1 | -1.44% | 52.7% | -11.6% | 11.4% | 21.1% |
| Cn1c2ccccc2c2c3c(c4c5ccccc5n(CCC#N)c4c21)CNC3=O | 50.9% | 67.2% | -8.31% | 34.5% | 72.7% |
| O=C(Nc1cc(C(F)(F)F)cc(C(F)(F)F)c1)c1cc(Cl)ccc1O [IKK-2 Inhibitor V] | 91.1% | 90.6% | 80.7% | 82.9% | 94.5% |
| O=S(=O)(NCCNC/C=C/c1ccc(Br)cc1)c1cccc2cnccc12 [H-89, Dihydrochloride] | -2.21% | 25.6% | -2.1% | 36% | -37.5% |
| COc1cc2ncnc(Nc3cccc(O)c3)c2cc1OC [WHI-P180, Hydrochloride] | 35.6% | 65.6% | 9.03% | -4.63% | 37.6% |
| Cc1nc(-c2ccccc2)c(-c2ccncc2)o1 | 36.5% | 13.3% | 14.6% | -10.1% | 5.64% |
| Nc1nc(Nc2ccc(S(N)(=O)=O)cc2)nn1C(=S)Nc1c(F)cccc1F [Cdk1/2 Inhibitor III] | 90.1% | 90% | 1.23% | 97.8% | 95.5% |
| COc1ccc(OC)c2c(=S)c3ccccc3[nH]c12 | -8.48% | -7.36% | -13.6% | 4.29% | -67% |
| CNCCNS(=O)(=O)c1cccc2cnccc12 [H-8, Dihydrochloride] | -17.7% | 25.7% | -6.96% | 30.5% | -63% |
| CC(=O)c1ccc(N2CCOCC2)cc1O [DNA-PK Inhibitor III] | 0.894% | -13.7% | -5.23% | -5.96% | -24.1% |
| N#Cc1c(C2CCNCC2)cc(-c2c(O)cccc2OCC2CC2)nc1N [IKK-2 Inhibitor VIII] | -23.5% | -17.9% | -4.53% | 9.43% | -39.2% |
| CCC(=O)Nc1ccc2ncnc(Nc3cccc(Br)c3)c2c1 | -8.72% | -108% | -2.26% | -19.4% | -59.2% |
| N#C/C(=C(/N)Sc1ccccc1N)c1cccc(C(O)c2ccncc2)c1 (stereo not given) [MEK Inhibitor I] | -42.3% | 30.7% | 50.2% | 40.9% | -71.7% |
| CCCCCCCCCCCCCCCCn1cc[n+](Cc2ccccc2)c1C [eEF-2 Kinase Inhibitor, NH125] | 81.5% | 78.5% | 52.8% | 83.2% | 93.2% |
| COc1ccc(CNc2nc(N(CCO)CCO)nc3c2ncn3C(C)C)cc1 [Cdk2 Inhibitor III] | -37% | 15.9% | 6.49% | 22% | -27.8% |
| CN(C)CCCn1cc(C2=C(c3c[nH]c4ccccc34)C(=O)NC2=O)c2ccccc21 [Bisindolylmaleimide I] | 46.6% | 41.5% | -13.3% | 13.1% | 57.2% |
| O=C(c1ccccc1)c1ccc(N2CCOCC2)cc1O [DNA-PK Inhibitor V] | 58% | 77.4% | -6.09% | 54.5% | 92.7% |
| CCCCc1c(-c2ccc(OC)cc2)[nH]c2nccnc12 [Aloisine, RP106] | 39.6% | 41.7% | -14.4% | -9.32% | 46.9% |
| COc1cc2ncnc(Nc3cccc(Cl)c3)c2cc1OC | 19.4% | -16.6% | -4.35% | 6.77% | 36% |
| O=c1cc(N2CCOCC2)oc2c(-c3ccccc3)cccc12 | -14.7% | -77.3% | 28.2% | 17.4% | -56.8% |
| CC(C)n1cnc2c(NCc3ccccc3)nc(NCCCO)nc21 [Bohemine] | 16.5% | 13% | 0.282% | -0.566% | -30.7% |
| NCCNc1ncc(C(N)=O)c(Nc2cccc(C(F)(F)F)c2)n1 [Syk Inhibitor II] | -0.528% | -84.2% | -1.24% | -23.5% | -12.4% |

| SMILES | % inhibition of 4T1 cell number (substrate: Matrigel) | % inhibition of 4T1 cell number (substrate: gelatin) | % inhibition of 4T1 cell number [1] | % inhibition of 4T1 cell number [2] | % inhibition of 4T1 cell number (substrate: plastic) |
| --- | --- | --- | --- | --- | --- |
| N#CC(c1ccnc(NCCc2cccnc2)n1)c1nc2ccccc2s1 (stereo not given) [JNK Inhibitor V] | -8.79% | 6.99% | -8.74% | 52.2% | 8.02% |
| CC(=O)O/N=C1/C(c2c(O)[nH]c3cc(Br)ccc23)=Nc2ccccc21 [GSK-3 Inhibitor X] | -22.6% | 52.7% | -8.8% | 59.3% | 58.1% |
| COc1ccc(-c2cnc3c(-c4ccsc4)cnn3c2)cc1 [VEGF Receptor 2 Kinase Inhibitor IV] | 8.54% | 30.6% | -18.1% | 5.85% | -14.5% |
| Cn1sc(=O)n(Cc2ccccc2)c1=O [GSK-3b Inhibitor I] | -33.1% | 10.3% | 9.49% | 21.6% | -62.7% |
| O=c1cc(N2CCOCC2)oc2c1ccc1ccccc12 [DNA-PK Inhibitor II] | 9.66% | -23.4% | 34.1% | -9.82% | -13% |
| COc1ccc(CNC(=O)Nc2ncc([N+](=O)[O-])s2)cc1 [GSK-3b Inhibitor VIII] | -53.9% | 19.6% | 27.8% | 24.4% | -62.1% |
| COc1cc(OC)c(C=C2C(=O)Nc3ccccc32)c(OC)c1 | 85.7% | 85.1% | 86.7% | 84.2% | 70.1% |
| Cc1cc(Nc2nc(-c3ccccc3)nc3ccccc23)n[nH]1 [GSK-3 Inhibitor XIII] | -21.7% | -25.8% | -19% | 62.3% | -14.5% |
| COc1ccc2c(c1)c1c3c(c4c5ccccc5n(C)c4c1n2CC(O)CN(C)C)C(=O)NC3=O (stereo not given) | -13% | -19% | -1% | 17.9% | -42.9% |
| c1cc(-c2cnn3cc(-c4ccc(OCCN5CCCCC5)cc4)cnc23)ccn1 [AMPK Inhibitor, Compound C] | 49.6% | 27.5% | 12.9% | 7.87% | 52.8% |
| O=C(Nc1ccc(-c2cn[nH]c2)cc1)C1COc2ccccc2O1 (stereo not given) [Rho Kinase Inhibitor V] | -9.35% | 14.6% | -8.88% | 7.12% | -3.09% |
| CCOc1nc(NC(=O)Cc2cc(OC)ccc2OC)cc(N)c1C#N [JNK Inhibitor VIII] | -7.17% | 11.6% | -17.8% | 31.4% | -42.5% |
| COc1cc2c(cc1OC)-c1[nH]nc(Nc3cccc(F)c3)c1C2 [PDGF Receptor Tyrosine Kinase Inhibitor IV] | 94.6% | 84.5% | -13.5% | 89.7% | 74.7% |
| O=C(Nc1cc(Cl)cc2c1[nH]c1cnccc12)c1cccnc1 [IKK Inhibitor X] | 42.5% | 25.8% | -6.01% | -10% | 57.7% |
| O=C1C(=Cc2ccc(O)cc2)C2=Nc3ccccc3C2=C1C1=C2C(=Nc3ccccc32)C(=Cc2ccc(O)cc2)C1=O [Scytonemin, Lyngbya sp.] | 46.6% | 52.5% | 65.9% | 26.2% | 39.5% |
| Cc1cc(C)c(/C=C2\C(=O)Nc3ccccc32)[nH]1 [VEGF Receptor 2 Kinase Inhibitor III] | 14.1% | 30.2% | -11.5% | -25% | 2.08% |
| Cc1ncc2ccccc2c1C#N [4-Cyano-3-methylisoquinoline] | 48.6% | 52.6% | -13.2% | -46.1% | 56.8% |
| Cc1nc2cc3nc(-c4cccs4)cnc3cc2n1C | 47.1% | -31.4% | -7.74% | -22.1% | 37.6% |
| CC(C)(C)c1ccc(S(=O)(=O)Nc2ccc(-n3ccnc3)cc2)cc1 [Stem-Cell Factor/c-Kit Inhibitor, ISCK03] | 40.2% | 60.6% | 90.5% | 7.06% | 39.4% |
| O=C(c1ccc(Nc2nccc(-c3cc4ccccc4s3)n2)cc1)N1CCC(N2CCCC2)CC1 [IKK Inhibitor VII] | 81.6% | 55.4% | -10% | 52.9% | -20.6% |
| O=C1NC(=O)/C(=C/c2ccc3c(c2)OC(F)(F)O3)S1 [PI 3-Kg Inhibitor II] | 27.2% | 11.1% | 39.7% | 5.87% | 37.8% |
| COc1cccc(-c2cc(=O)c3ccccc3o2)c1N | -3.15% | -1.31% | -10.2% | 25.7% | -41.4% |
| N#Cc1c(NC(=O)c2cccc3ccccc23)sc2c1CCCC2 [JNK Inhibitor IX] | 92% | 92.5% | 2.5% | 90.8% | 86.4% |
| CC(C)n1cnc2c(NCc3ccccc3O)nc(NCCCO)nc21 [Cdk Inhibitor, p35] | 20.1% | 13.4% | -6.35% | -51.8% | 14.9% |
| COc1cc2ncnc(Nc3ccc(NC(=O)c4ccccc4)cc3)c2cc1OC [Aurora Kinase Inhibitor II] | 50.4% | 37.2% | -20.1% | -30.6% | 35.8% |
| Cn1c(O)c(-c2[nH]c3ccccc3c2N=O)c2ccc(Br)cc21 [GSK-3 Inhibitor IX, Control, MeBIO] | 3.95% | 2.35% | 16% | -1.76% | -22.7% |
| Cn1cnc2cc3c(Nc4cccc(Br)c4)ncnc3cc21 | 5.46% | -49.9% | -0.216% | -36.5% | -21.9% |
